Assay [1] is described as follows: Primary qHTS for Vero E6 cytotoxicity: counterscreen for inhibitors of SARS-S pseudo-typed particle cell entry (AID 1479150; calls by dose curve). (In general: Quantitative high-throughput screening tests each substance at several concentrations.)
Assay [2] can be described thus: Cytotoxicity counterscreen for inhibitors of SARS-CoV-2 cell entry (AID 1645845; calls by dose curve; further: nearly all actives have a fitted effect of over 50% in size). The settings on record: outcome: dose series up to 57.1 µM unless noted. The procedure, abridged: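 ATP-content luminescence (ATPLite 1step, 15 min RT) read after 48 h compound exposure of Expi293F cells stably expressing human ACE2; normalized to cells-only wells and media-only wells.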

Assay [3] can be described thus: Primary qHTS to identify inhibitors of SARS-CoV-2 cell entry (AID 1645846; calls by dose curve; further: nearly all actives have a fitted effect of over 45% in size). The settings on record: activity change, negative = inhibition: at 57.1 µM (top of the series) unless noted. Put shortly: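 Using luciferase-reporting pseudoviruses carrying Wuhan-Hu-1 spike, the screen tracks entry into stably ACE2-expressing cells over 48 hr. Activity is expressed relative to spike particles versus particles lacking any fusion protein.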

Assay [4] can be described thus: Primary qHTS for inhibitors of La Crosse Virus (LACV) - induced cell death in SH-SY5Y cells (AID 1508616).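 Further: top concentration of the series differs between compounds; higher means more rescue of cells from virus-induced death.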 Put shortly:
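SH-SY5Y, 6000 cells/well; cpd via pin tool in DMSO; LACV 0.01 MOI; 6 d 37C 5% CO2; ATPLite, 5 min RT; luminescence normalized to ±virus DMSO controls.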

In assay [5] the target is Calcium and integrin-binding protein 1 (Homo sapiens) (UniProt Q99828). As to the kind of experiment: Validation qHTS for Identification of Calcium Integrin Binding protein 1 (CIB1) Competitor (AID 1508618). Further: potency means the concentration at half of the fitted maximal effect. The procedure, abridged:
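Fluorescence polarization with 1 uM CIB1-GST and 100 nM FITC-alphaIIb peptide in HEPES pH 7.4, NaCl, 5 mM CaCl2, Tween20. Compounds at up to 114 uM final, preincubated with protein 15 min; read after 15 min more at RT.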

A short description of assay [6]: Primary qHTS for small molecule stabilizers of the endoplasmic reticulum resident proteome: Secreted ER Calcium Modulated Protein (SERCaMP) assay (AID 1508630). The procedure, abridged: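 The SH-SY5Y reporter protocol was run at 3 concentrations up to 38.3 uM (primary) or 11 concentrations (follow-up): 16 h compound, 100 nM thapsigargin for 4 h, then extracellular luciferase luminescence.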

In the next assay the target is Papain (Carica papaya) (UniProt P00784). In words: Primary qHTS assay for inhibitors of the protease papain (AID 1645873).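 Further: papain turnover of Z-FR-AMC read as the AMC fluorescence gain over 10 min.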
Papain (Carica papaya), sequence (P00784 whole entry, looked up): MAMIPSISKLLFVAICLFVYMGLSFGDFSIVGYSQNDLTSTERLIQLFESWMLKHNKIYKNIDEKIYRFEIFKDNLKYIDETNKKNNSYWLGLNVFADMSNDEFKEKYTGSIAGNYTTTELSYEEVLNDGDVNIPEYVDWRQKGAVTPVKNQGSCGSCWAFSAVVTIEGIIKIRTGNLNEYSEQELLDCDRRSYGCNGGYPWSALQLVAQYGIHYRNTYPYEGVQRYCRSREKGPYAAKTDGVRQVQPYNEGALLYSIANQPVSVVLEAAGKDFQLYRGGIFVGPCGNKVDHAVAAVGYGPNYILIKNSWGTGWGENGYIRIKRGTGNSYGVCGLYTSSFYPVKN
A short description of assay [7]: Counterscreen qHTS for small molecule stabilizers of the endoplasmic reticulum resident proteome: GLuc-NoTag assay (AID 1508627). Put shortly: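 Counterscreen line: SH-SY5Y-GLuc-NoTag cells, treated with compound 19 hr before a 4 hr, 100 nM thapsigargin calcium depletion. Secreted Gaussia luciferase in the medium was measured by luminescence after coelenterazine was added (0.07x final), with cells unlysed.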
A general note: The purpose of a counterscreen is to sort out artefacts and off-target activity.

A short description of assay [8]: Cell Viability qHTS for small molecule stabilizers of the endoplasmic reticulum resident proteome (AID 1508629).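 Further: human SH-SY5Y neuroblastoma cells carrying the GLuc-SERCaMP reporter; compound exposure about 46 h in total before the viability read.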 The settings on record: cell viability counter-screen, 100 nM thapsigargin for final 4 h.
The nature of assay [9]: Confirmatory qHTS for small molecule stabilizers of the endoplasmic reticulum resident proteome: Secreted ER Calcium Modulated Protein (SERCaMP) assay (AID 1508628). Further: nearly all actives have a fitted effect of over 40% in size. Further: potency means the concentration at half of the fitted maximal effect. Put shortly:
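Reporter secretion upon ER calcium depletion (100 nM thapsigargin, 4 h, 37C) is measured as medium luminescence with coelenterazine, after 16 h compound pretreatment of SH-SY5Y-GLuc-SERCaMP cells; primary at three concentrations up to 38.3 uM, follow-up at 11 (up to 76.6 uM).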

A short description of assay [10]: Confirmatory qHTS for VERO E6 Cytotoxicity Assay: Counterscreen for SARS-CoV-2 CPE Assay (AID 1508605; calls by dose curve; further: nearly all actives have a fitted effect of over 60% in size).
Assay [11] can be described thus: Primary qHTS for inhibitors of nuclear receptor binding SET domain protein 2 (NSD2) in an isogenic RCH-ACV NSD2 p.E1099K mutant (9B) (AID 1645876). Further: potency means the concentration at half of the fitted maximal effect; nearly all actives have a fitted effect of over 70% in size.

Inconclusive results are not listed. Where a call stands in place of a potency, no number is given. Active and inactive are the calls of the source. Unless noted, the call rests on the fitted dose curve; in most records, active means well fitted curve in the direction sought with a large enough effect; inconclusive means small, poorly fitted or top-dose-only effect, or another doubt; inactive means no such curve, though single readings can be large; an effect the other way counts as inactive or inconclusive.

Calcium and integrin-binding protein 1 (Homo sapiens), sequence (Q99828 whole entry, looked up): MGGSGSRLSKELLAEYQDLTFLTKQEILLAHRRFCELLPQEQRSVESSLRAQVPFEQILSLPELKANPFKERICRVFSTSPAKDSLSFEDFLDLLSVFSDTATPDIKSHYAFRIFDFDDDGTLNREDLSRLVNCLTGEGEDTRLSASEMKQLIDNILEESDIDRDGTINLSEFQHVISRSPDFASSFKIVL

As to `C[C@@H]([C@H](O)c1ccccc1)N(C)C`, in assay [1], the Potency entry was “inactive”. The result in assay [2] was inactive. For the same molecule, in assay [3], the activity change, negative = inhibition was -34.9%.

For the molecule `CCCCC[C@@H](O)C1C(=O)OC(C)[C@H](O)/C=C/C=C/C=C/C=C/C=C(\C)C(O)C(O)C(O)C[C@H](O)C[C@H](O)C[C@H](O)C[C@H](O)C[C@@H]1O` (stereo partly drawn), the Potency result in [1] was “inactive”. Moreover, the molecule was called inactive in assay [2]. The activity change, negative = inhibition in [3] is -29.9%.

On to `NCC(CP(=O)(O)O)c1ccc(Cl)cc1` (stereo not drawn), for which the Potency entry in [4] and in assay [5] was “inactive” each time. In addition, the outcome in [6] was inactive.

Regarding `N[C@@H](Cn1ccc(=O)[nH]c1=O)C(=O)O`, the Potency entry in [4] is “inactive”.

For `CCCCCCC(=O)O[C@H]1CC[C@H]2[C@@H]3CC[C@H]4CC(=O)C=C(C)[C@]4(C)[C@H]3CC[C@]12C`, the Potency entry in assay [1] is “inactive”. The outcome in [2] was inactive. Moreover, in assay [3], the activity change, negative = inhibition was -7.93%.

Take `CCCCCCCCCC(=O)O[C@H]1CC[C@H]2[C@@H]3CCC4=CC(=O)CC[C@]4(C)[C@H]3CC[C@]12C`: the Potency result in [1] is “inactive”. For the same molecule, the outcome in assay [2] was inactive. For the same molecule, the activity change, negative = inhibition in [3] was -15.3%.

Turning to `CN1[C@H]2CC[C@@H]1[C@@H](C(=O)O)[C@@H](OC(=O)c1ccccc1)C2`, the Potency result in [1] is “inactive”. The molecule was called inactive in assay [2]. For the same molecule, in assay [3], the activity change, negative = inhibition is -21.7% [at 114 µM].

With `O=C(OCCN1CCCCC1)C(O)(c1ccccc1)c1ccccc1`, in assay [1], the Potency result was “inactive”. The call in [2] was inactive. Moreover, in assay [3], the activity change, negative = inhibition was -28.8%.

`C[N+]1(C)CCCCC1COC(=O)C(O)(c1ccccc1)c1ccccc1` (stereo not drawn): the Potency entry in assay [1] is “inactive”. For the same molecule, in assay [2], the molecule was classed as inactive. The activity change, negative = inhibition in [3] was -8.43%.

On to `NCCc1c[nH]c2ccc(C(N)=O)cc12`, for which the Potency entry (in assay [4]; in [5]; in the assay with Papain (Carica papaya)) was “inactive” in each case. In addition, the result in assay [6] was inactive.

Take `Nc1ccc(CCN2CCN(c3cccc(C(F)(F)F)c3)CC2)cc1`: the Potency entry (in [4]; in assay [5]; with Papain (Carica papaya)) was “inactive” in each case. Moreover, the result in assay [7] and in [6] was inactive. Also, in assay [8], the max response was 11.7% (inactive).

On to `NC(Cc1cc(O)c(O)cc1O)C(=O)O` (stereo not drawn), for which the Potency entry in assay [4] is “inactive”. In addition, the Potency in assay [5] was 35.5 µM (active).

Turning to `COc1ccc2[nH]c3c(c2c1)CCNC3`, the Potency entry in assay [4] and in assay [5] was “inactive” throughout. The outcome in assay [6] was inactive.

As to `CC(C)CCON=O`, the Potency entry in assay [1] and in [3] was “inactive” throughout. In addition, in [2], the result was inactive.

`c1ccc2c(N3CCNCC3)cccc2c1`: the Potency result in assay [4] and in [5] was “inactive” throughout. The result in assay [7] was inactive.

With `CCCCCCC(C)(C)c1ccc([C@@H]2C[C@H](O)CC[C@H]2CCCO)c(O)c1`, the Potency entry in assay [4] was “inactive”.

`C[C@H](N)CN1CCc2ccc(Br)cc21`: the Potency entry (in assay [4]; in assay [5]; in the assay with Papain (Carica papaya)) was “inactive” throughout. Also, the molecule was called inactive in [7]. Moreover, the max response in [8] is -3.5% (inactive).

Regarding `NCC(O)c1cc(O)c(O)cc1F` (stereo not drawn), the Potency entry (in assay [4]; in assay [5]; in assay [9]; in the assay with Papain (Carica papaya)) was “inactive” each time.

`c1ccc2sc(SNC3CCCCC3)nc2c1`: the Potency entry in assay [1] is “inactive”. In assay [2], the outcome was inactive. Moreover, the activity change, negative = inhibition in assay [3] was found to be 2.84% [at 114 µM].

With `NC(CCCCCP(=O)(O)O)C(=O)O` (stereo not drawn), the Potency entry (in assay [4]; in assay [5]; with Papain (Carica papaya)) was “inactive” throughout. In addition, the result in [6] was inactive.

Take `O=c1c2ccccc2[se]n1-c1ccccc1`: the molecule was classed as inactive in [10] and in assay [6]. Besides, the Potency entry in assay [4] is “inactive”.

`CC(=O)OCC1=C(C(=O)O)N2C(=O)[C@@H](NC(=O)CCC[C@@H](N)C(=O)O)[C@H]2SC1`: the Potency result in [4] and in [5] was “inactive” each time. Besides, in assay [6], the outcome was inactive.

Take `CCCN1CC[C@@H]2c3cc(O)ccc3CC[C@@H]21`: the Potency entry (in [4]; in assay [5]; in the assay with Papain (Carica papaya)) was “inactive” throughout. Further, the outcome in [6] was inactive.

For `Cn1sc(Cl)cc1=O`, in assay [1], the Potency result is “inactive”. In assay [2], the molecule was called inactive. Also, the activity change, negative = inhibition in assay [3] is -5.28%.

Take `C[C@]12Cc3cn4c(nc3C=C1CCC1C2CC[C@@]2(C)[C@H]1CC[C@@]2(O)C#N)nc1ccccc14` (stereo partly drawn): the Potency result in assay [4] and in assay [5] was “inactive” throughout. In assay [6], the outcome was inactive.

For `N#C/C(=C/c1ccc(O)c(O)c1)C(N)=S`, the Potency entry (in assay [4]; in [5]; in the assay with Papain (Carica papaya)) was “inactive” each time. Also, in assay [7], the molecule was classed as inactive. Also, the Potency in assay [9] is 10 µM (active); in assay [11], 8.2 µM (active).

As to `Cc1ccccc1-n1c(CF)nc2ccc(N)cc2c1=O`, the Potency result in assay [1] is “inactive”. Also, the result in [2] was inactive. In addition, the activity change, negative = inhibition in assay [3] was -3.31%.

`Clc1ccc(N2CC3CCC(C2)N3)nn1`: the Potency result (in assay [4]; in assay [5]; in the assay with Papain (Carica papaya)) was “inactive” each time. The call in assay [7] was inactive. The max response in assay [8] was -7.5% (inactive).

With `CCC1C(C)=NN=C(c2ccc(OC)c(OC)c2)c2cc(OC)c(OC)cc21` (stereo not drawn), the Potency entry in assay [1] and in assay [3] was “inactive” in each case. In addition, the call in assay [2] was inactive.

As for `O=[N+]([O-])c1cc(O)c(O)c([N+](=O)[O-])c1`, the Potency result in assay [4] and in [5] was “inactive” each time. Further, the outcome in assay [6] was inactive.

Consider `O=P(O)(O)C(Cl)(Cl)P(=O)(O)O`, for which the outcome in [1] is “inactive [at 5.34 µM]”. In assay [2], the activity change, negative = cytotoxicity was 3.8% [at 5.25 µM] (inactive). For the same molecule, the activity change, negative = inhibition in assay [3] was -6.21% [at 5.25 µM].

As for `CCS(=O)(=O)Nc1cccc(C(=C2CCCCC2)c2cnc[nH]2)c1`, the Potency entry (in assay [4]; in assay [5]; with Papain (Carica papaya)) was “inactive” each time. Also, in [6], the result was inactive.

Turning to `C[N+](C)(C)CC#CCOC(=O)Nc1cccc(Cl)c1`, the Potency result (in assay [4]; in assay [5]; in the assay with Papain (Carica papaya)) was “inactive” throughout. Also, the outcome in assay [6] was inactive.

As for `COc1ccc2[nH]cc(CCN)c2c1`, the Potency entry (in assay [4]; in assay [5]; with Papain (Carica papaya)) was “inactive” each time. In addition, the result in assay [6] was inactive.

`CC(C)(C)c1o[nH]c(=O)c1CC(N)C(=O)O` (stereo not drawn): the Potency result (in assay [4]; in assay [5]; with Papain (Carica papaya)) was “inactive” each time. In addition, the result in assay [6] was inactive.

`NCCCP(=O)(O)O`: the Potency entry (in assay [4]; in assay [5]; in the assay with Papain (Carica papaya)) was “inactive” each time. Moreover, the outcome in [6] was inactive.

As to `CCN1C[C@@]2(COC)C3[C@@H](OC)C4[C@@H]1C3([C@@H]1C[C@]3(O)[C@H](OC(=O)c5ccccc5)[C@@H]1[C@]4(OC(C)=O)[C@@H](O)[C@@H]3OC)[C@H](OC)C[C@H]2O`, the Potency result (in assay [4]; in [5]; with Papain (Carica papaya)) was “inactive” each time. In addition, the outcome in assay [6] was inactive.

For the molecule `C=CCN1CCC23c4c5ccc(O)c4O[C@H]2C(=O)CC[C@@]3(O)C1C5` (stereo partly drawn), the Potency entry (in assay [4]; in [5]; with Papain (Carica papaya)) was “inactive” each time. Also, the outcome in assay [6] was inactive.

On to `CC(C)NP(=O)(NC(C)C)OP(=O)(NC(C)C)NC(C)C`, for which the Potency entry (in assay [4]; in assay [5]; in the assay with Papain (Carica papaya)) was “inactive” in each case. The outcome in assay [6] was inactive.

For the molecule `C[N+](C)(C)CCOC(=O)CBr`, the Potency entry (in assay [4]; in assay [5]; in the assay with Papain (Carica papaya)) was “inactive” throughout. Also, the outcome in assay [6] was inactive.

Values taken from PubChem BioAssay (NCATS).
